We go through seven compounds from PubChem BioAssay (NCI).

Compounds without any hit were thinned out: in the full panel of roughly 83,000, 20% have a hit.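 Single-dose data. Exposure time 48 hours. Values below 10 considered active.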 Values without a mark were called inactive. The source made the active and inactive calls.

Some test systems named below: DU-145 prostate; K-562 leukemia; MALME-3M melanoma; MDA-MB-231 breast; RXF 393 renal; SF-268 CNS; SF-295 CNS; SF-539 CNS; UACC-257 melanoma; M14 melanoma; HCT-15 colon; HT29 colon; SNB-75 CNS; SNB-19 CNS; U251 CNS; PC-3 prostate; SK-MEL-5 melanoma; UACC-62 melanoma; LOX IMVI melanoma; SK-MEL-28 melanoma.
Experiment in all cases: NCI-60 one-dose screen, 48 h (100 = growth as untreated, 0 = no growth, -100 = all killed)
What all share (settings): 10 µM unless noted

Take `N#CSc1c[nH]c2cccc(/C=C/C(=O)/C=C(O)/C=C/c3cccc4[nH]cc(SC#N)c34)c12`: the growth was -78.7% (active) in the experiment with DU-145 prostate; -12.9% (active) in the experiment on K-562 leukemia; -82.3% (active) in the experiment with MALME-3M melanoma; -78.3% (active) in the experiment on MDA-MB-231 breast; -62.9% (active) with RXF 393 renal; -31.9% (active) in the experiment on SF-268 CNS. In addition, the growth in the experiment on SF-295 CNS was -87.7% (active); with SF-539 CNS, -68.5% (active); in the experiment on UACC-257 melanoma it was -27.4% (active); in the experiment on M14 melanoma, -59.7% (active); in the experiment with HCT-15 colon, -79.1% (active); in the experiment with HT29 colon, -62.7% (active). Moreover, the growth was -23.1% (active) with SNB-75 CNS; -80.6% (active) in the experiment with SNB-19 CNS; -91.9% (active) in the experiment with U251 CNS; -53% (active) with PC-3 prostate; -87.5% (active) in the experiment on SK-MEL-5 melanoma; -65.4% (active) in the experiment on UACC-62 melanoma. The growth is -94.8% (active) in the experiment on LOX IMVI melanoma and -68.2% (active) in the experiment with SK-MEL-28 melanoma.

As for `O=[N+]([O-])c1ccc(-c2cn3nc(-c4c[nH]c5ccccc45)sc3n2)cc1`, the growth in the experiment with DU-145 prostate was 110%; in the experiment with K-562 leukemia, 84.1%; with MALME-3M melanoma, 89.5%; in the experiment on MDA-MB-231 breast, 94%; with RXF 393 renal it was 108%; in the experiment with SF-268 CNS, 108%. In addition, the growth in the experiment with SF-295 CNS was 102%; in the experiment on SF-539 CNS it was 105%; in the experiment with UACC-257 melanoma, 95.3%; in the experiment on M14 melanoma, 97%; in the experiment on HCT-15 colon, 86%; with HT29 colon it was 95.3%. In addition, the growth in the experiment on SNB-75 CNS is 96.4%; with SNB-19 CNS, 93.4%; in the experiment with U251 CNS, 96.9%; in the experiment with SK-MEL-5 melanoma, 91.2%; with UACC-62 melanoma, 84.2%; in the experiment with LOX IMVI melanoma, 94.7%. The growth with SK-MEL-28 melanoma was 111%.

Take `C#CCO[C@H]1CC(CC#C)(CC#C)C(=O)[C@@H]2[C@H]1[C@H]1C[C@@H]3[C@@]4(C)CCC[C@@](C)(C(=O)OC)[C@@H]4CC[C@@]23C=C1C(C)C`: the growth in the experiment on DU-145 prostate is 97.7%; in the experiment with K-562 leukemia, 88.9%; with MALME-3M melanoma it was -35.9% (active); in the experiment on MDA-MB-231 breast it was 89.3%; in the experiment on RXF 393 renal it was 102%; in the experiment with SF-268 CNS, 92.9%. Moreover, the growth in the experiment on SF-295 CNS is 101%; in the experiment on SF-539 CNS, 85.4%; in the experiment with UACC-257 melanoma, 94.3%; in the experiment with M14 melanoma, 95.5%; in the experiment with HCT-15 colon, 98.2%; in the experiment on HT29 colon, 55.7%. The growth with SNB-75 CNS is 93.9%; with SNB-19 CNS it was 93.4%; in the experiment on U251 CNS it was 96.3%; with PC-3 prostate, 58.8%; in the experiment with SK-MEL-5 melanoma, 101%; in the experiment on UACC-62 melanoma, 78.6%. In addition, the growth was -86.6% (active) in the experiment on LOX IMVI melanoma and 99.1% in the experiment with SK-MEL-28 melanoma.

With `[2H]C([2H])([2H])Oc1ccc(F)cc1/C=C/C(=O)/C=C(/C=C/c1cc(F)ccc1OC([2H])([2H])[2H])OB(F)F`, the growth in the experiment with DU-145 prostate was 85.1%; in the experiment with K-562 leukemia, 47.6%; in the experiment on MALME-3M melanoma, 68.7%; in the experiment with MDA-MB-231 breast it was 98.4%; with RXF 393 renal it was 100%; in the experiment with SF-268 CNS, 98.6%. Also, the growth in the experiment on SF-295 CNS was 101%; in the experiment with SF-539 CNS, 113%; with UACC-257 melanoma, 78.7%; in the experiment with M14 melanoma it was 70.1%; with HCT-15 colon, 63.8%; with HT29 colon, 80.2%. Further, the growth with SNB-75 CNS is 94%; in the experiment on SNB-19 CNS, 94.9%; in the experiment on U251 CNS, 43.3%; in the experiment on PC-3 prostate, 66.7%; in the experiment with SK-MEL-5 melanoma, 94.5%; in the experiment with UACC-62 melanoma, 68.8%. For the same compound, the results for the growth in the experiment on LOX IMVI melanoma and in the experiment on SK-MEL-28 melanoma were 57.1% and 94.2%, respectively.

As for `O=c1c2ccccc2c(=O)c2c1sc1c(=O)c3ccc(O)cc3c(=O)c12`, the growth with DU-145 prostate is -98.5% (active); in the experiment on K-562 leukemia, -11.6% (active); with MALME-3M melanoma, -96.5% (active); with MDA-MB-231 breast, -13.5% (active); in the experiment with RXF 393 renal, -84% (active); with SF-268 CNS it was -32.1% (active). Also, the growth in the experiment on SF-295 CNS is -94.3% (active); in the experiment on SF-539 CNS, -97.1% (active); with UACC-257 melanoma, -95.2% (active); in the experiment on M14 melanoma, -87.5% (active); in the experiment with HCT-15 colon, -65.4% (active); in the experiment with HT29 colon, -47.4% (active). For the same compound, the growth in the experiment on SNB-75 CNS is -96.4% (active); in the experiment on SNB-19 CNS, -92% (active); with U251 CNS, -65.8% (active); in the experiment with PC-3 prostate, -12.7% (active); in the experiment with SK-MEL-5 melanoma it was -96.2% (active); in the experiment with UACC-62 melanoma, -73.2% (active). In addition, the figures for the growth in the experiment on LOX IMVI melanoma and in the experiment with SK-MEL-28 melanoma were -61% (active) and -65% (active), respectively.

In the case of `Cc1ccc(N2C(=O)CCC2=O)cc1`, the growth is 112% in the experiment on DU-145 prostate; 113% with K-562 leukemia; 108% in the experiment on MALME-3M melanoma; 93.7% with MDA-MB-231 breast; 121% in the experiment with RXF 393 renal; 103% in the experiment with SF-268 CNS. Further, the growth in the experiment on SF-295 CNS was 99.7%; with SF-539 CNS, 101%; in the experiment on UACC-257 melanoma it was 109%; in the experiment with M14 melanoma, 90.9%; in the experiment with HCT-15 colon, 96.3%; in the experiment with HT29 colon it was 98.9%. Moreover, the growth in the experiment with SNB-75 CNS was 103%; with SNB-19 CNS, 104%; in the experiment with U251 CNS, 105%; with PC-3 prostate it was 99.5%; in the experiment with SK-MEL-5 melanoma it was 100%; with UACC-62 melanoma, 98%. In addition, the growth in the experiment on LOX IMVI melanoma was 102%; in the experiment with SK-MEL-28 melanoma, 105%.

Take `Nc1ncnc2c1N=C(c1ccc3c(c1)OCO3)CC(c1cccc(Nc3ccnc4cc(C(F)(F)F)ccc34)c1)N2` (centres undefined): the growth in the experiment on DU-145 prostate was 87.3%; in the experiment with K-562 leukemia it was 21%; in the experiment with MALME-3M melanoma it was 84.3%; in the experiment on MDA-MB-231 breast it was 88.4%; with RXF 393 renal, 80.5%; with SF-268 CNS, 83.6%. Moreover, the growth is 87.6% in the experiment on SF-295 CNS; 98.9% in the experiment with SF-539 CNS; 74.9% in the experiment on UACC-257 melanoma; 94.2% with M14 melanoma; 70.8% in the experiment on HCT-15 colon; 69.6% in the experiment on HT29 colon. Also, the growth with SNB-75 CNS was 76.9%; with SNB-19 CNS it was 77.3%; in the experiment on U251 CNS, 37.4%; with PC-3 prostate, 75.6%; in the experiment with SK-MEL-5 melanoma it was 84.6%; in the experiment with UACC-62 melanoma, 87.1%. For the same compound, the growth is 51.8% with LOX IMVI melanoma and 101% in the experiment with SK-MEL-28 melanoma.
